High-throughput results: PubChem, National Center for Advancing Translational Sciences (NCATS)
This is a sample that favours compounds with a hit; in the whole collection about 19% have one here.
KB-V1 MDR tox: kills drug-selected multidrug resistant KB-V1 cells | 400,000 tested, 3.4% active | KB-V1 MDR cells viability, CellTiter-Glo, 72 h | Potency, µM (highest dose often 46.1 µM), most hits filed as cytotoxic; also: nearly all actives have a fitted effect of over 60% in size
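Readout: CellTiter-Glo luminescence, 10 min after addition. Cells: KB-V1 MDR subline, 72 h at 37 degrees C with compound. Analysis: corrected, normalized data fitted to concentration-effect curves.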
KB-3-1 tox: kills parental KB-3-1 adenocarcinoma cells; 400,000 tested, 1.4% active; KB-3-1 viability, CellTiter-Glo ATP luminescence, 72 h; Potency, µM (titrated, usually from 46.1 µM), usual class: cytotoxic; also: nearly all actives have a fitted effect of over 60% in size
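KB-3-1 parental drug-naive adenocarcinoma cells in DMEM/10% FBS, incubated 72 h at 37 C with pin-transferred compounds across a concentration series. Viability by CellTiter-Glo luminescence; concentration-response curves fitted after normalization.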
HT1080 IDH1KD tx: HT-1080 IDH1 knockdown cell toxicity (counter line). HT-1080 IDH1 knockdown viability, ATP luminescence, 48 h. Potency, µM (doses to about 46.1 µM), for inactives: top-dose activity, negative = toxicity, actives largely listed as cytotoxic. 360,000 tested, 2% active;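 also: 0% = DMSO wells and -100% = cell-free medium wells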
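After a 2 h attachment period, IDH1KD HT-1080 cells took pin-transferred compound for 48 h at 37 °C; ATP-based luminescence after 10 min room-temperature reagent incubation reported viability.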
TDP1 cell noCPT: qHTS for Inhibitors of human tyrosyl-DNA phosphodiesterase 1 (TDP1): qHTS in cells in absence of CPT; DT40 Tdp1-/- hTDP1 cells, no CPT, ATP luminescence, 48 h; Potency, µM (top dose mostly 46.2 µM), without a hit: at the highest dose activity change, negative = growth inhibition, actives largely listed as inhibitors; 420,000 tested, 15% active; also: nearly all actives have a fitted effect of over 55% in size
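Seeded 400 DT40-hTDP1 cells/well (vehicle DMSO, no 20 nM CPT); pinned compounds; ≥48 hr at 37 °C; CellTiter-Glo luminescence as viability measure.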
HT1080-NT tox: kills 2HG-producing HT-1080-NT fibrosarcoma cells | Potency, µM (top dose mostly 46.1 µM), for the others: top-dose activity, negative = less viability, actives largely listed as cytotoxic | HT-1080-NT fibrosarcoma viability, CellTiter-Glo ATP luminescence, 48 h | 360,000 tested, 1.6% active | AID 686970;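 also: NT is the 2HG producing partner of a matched IDH1 knockdown line; 0% = DMSO-treated cells and -100% = media-only wells without cells; nearly all actives have a fitted effect of over 55% in size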
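Viability of the 2HG-overproducing fibrosarcoma line after 48 hours of compound exposure at 37 degrees C was determined by luminescence with CellTiter-Glo, and concentration-effect curves were then fitted and categorized.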
TDP1 cell CPT: growth inhibition of DT40 Tdp1-/-;hTDP1 cells with camptothecin (screen for TDP1 inhibitors). chicken DT40 Tdp1-/-;hTDP1 cells + 20 nM CPT, ATP luminescence, 48 h. Potency, µM (top dose mostly 46.2 µM), for the others: at the top dose activity change, negative = growth inhibition, hits mostly inhibitors. 420,000 tested, 12% active. AID 686979; also: nearly all actives have a fitted effect of over 55% in size
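Chicken DT40 Tdp1-/- cells complemented with human TDP1, 400 cells/well, exposed to compounds plus 20 nM camptothecin for at least 48 h at 37 C; viability read as ATP content by CellTiter-Glo luminescence.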
* hit, by the source's call; i = inactive; ? = inconclusive; . = not tested or not shown. Calls follow the shape of the dose curve; as a rule, active = well fitted curve in the direction sought with a large enough effect; inconclusive = small, poorly fitted or top-dose-only effect, or another doubt; inactive = no such curve, though single readings can be large; an effect the other way counts as inactive or inconclusive. Unless noted, % is scaled to controls: 0 for no effect and ±100 for the full control effect; potency is read from the fitted curve at half-maximal effect.

SMILES | KB-V1 MDR tox | KB-3-1 tox | HT1080 IDH1KD tx | TDP1 cell noCPT | HT1080-NT tox | TDP1 cell CPT
COC(=O)c1cn(C(=O)c2ccccc2Cl)c2ccccc12 | i | ? | ? | ? | -21% | ?
COc1cc(/C=C2\C(=N)N3N=CSC3=NC2=O)cc(Br)c1OC(=O)c1ccco1 | i | i | 10% | -14% | 4% | ?
O=C(O)c1cc(N/N=C/c2c(O)ccc3ccccc23)ccc1Cl | i | i | -4% | 10% | 3% | -24%
Cn1c(NC(=O)c2cccnc2)nc2ccccc21 | 16µM* | i | -5% | ? | -3% | ?
C(=NN=C1c2ccccc2-c2ccccc21)c1c[nH]c2ccccc12 | 23µM* | ? | ? | ? | -10% | ?
COc1cc(OC)nc(Nc2nc(C(N)Cc3ccc(C(F)(F)F)cc3)cs2)n1 (configuration not stated) | ? | ? | ? | ? | 18µM* | ?
O=C(N/N=C/c1cn(-c2ccccc2)nc1-c1ccc(F)cc1)c1ccc2c(c1)OCO2 | ? | ? | -2% | 18µM* | -3% | ?
Cc1ccc(OCC(=O)N(Cc2cccs2)C2CCS(=O)(=O)C2)cc1 (configuration not stated) | ? | i | -7% | -7% | -9% | 1%
COC(=O)[C@@]12CCCCN1[C@H](c1ccc(-c3ccccc3)c(OC)c1)[C@H]1C(=O)N(C)C(=O)[C@H]12 | i | ? | 7% | 13µM* | 11% | ?
CCn1cc2nc(SCC(=O)Nc3ccc(F)cc3F)n(Cc3ccccc3)c(=O)c2n1 | i | i | -5% | ? | 5% | 23µM*
O=c1c(-c2cccs2)nc2cnc(N3CCOCC3)nc2n1CCc1ccccc1 | . | . | . | 22% | . | 2%
CCc1sc(C(=O)NC)cc1Br | i | i | -10% | 35% | 12% | 4%
Oc1ccc(-c2onc(C(F)(F)F)c2-c2cscn2)c(O)c1 | ? | i | 0% | 21µM* | 6% | ?
COc1ccc(OCc2cc(C(=O)NCC(C)(C)N3CCOCC3)no2)c(Cl)c1 | . | . | 1% | 21µM* | 3% | 23µM*
O=C(COC(=O)c1ccc(Br)cc1)NCc1ccccc1 | i | i | -3% | -20% | 5% | -3%
O=C1Nc2cc(C(=O)N3CCN(Cc4ccccc4)CC3)ccc2SC1N1CCOCC1 (configuration not stated) | i | i | -4% | ? | -10% | 23µM*
CCc1nnc2n1N=C(c1ccc([N+](=O)[O-])cc1)CS2 | i | i | 7% | -22% | 6% | 0%
Cc1ccc(C2=NOC(=O)/C2=C\C=C\c2ccccc2)cc1 | ? | ? | 13µM* | 4.6µM* | 9.2µM* | 4.6µM*
C=CCNC(=S)N1CCC(C(=O)c2ccc(OC)cc2)CC1 | ? | i | -29% | ? | -17% | ?
C[C@H]1CN([C@@H](C)CO)C(=O)c2cc(Br)cnc2O[C@H]1CN(C)C(=O)Cc1ccccn1 | i | i | 5% | -16% | 3% | 1%
CCOC(=O)N1CCN(S(=O)(=O)c2ccc(C(=O)N(CCCN(C)C)c3nc4ccc(Cl)cc4s3)cc2)CC1 | i | i | -12% | 18µM* | -18% | ?
O=C(Cc1ccc(S(=O)(=O)N2CCOCC2)s1)N1CCN(c2cccc(C(F)(F)F)c2)CC1 | i | i | -21% | 3.7µM* | -25% | 7.3µM*
c1ccc(CNc2nc(N3CCN(Cc4ccccc4)CC3)nc3ccccc23)cc1 | 23µM* | ? | 21µM* | 16µM* | ? | ?
O=C(c1ccc(F)cc1)N1CCN2C(=O)c3ccccc3C12c1ccc(Cl)cc1 (configuration not stated) | i | i | -2% | ? | -8% | ?
O=C(NCCc1ccc(F)cc1)c1ccc(NS(=O)(=O)c2ccc3[nH]c(=O)[nH]c3c2)cc1 | i | i | -10% | -2% | -6% | 8%
SMILES | KB-V1 MDR tox | KB-3-1 tox | HT1080 IDH1KD tx | TDP1 cell noCPT | HT1080-NT tox | TDP1 cell CPT
COCCCN1C(=O)c2[nH]nc(-c3ccccc3O)c2C1c1cccc(Cl)c1 (configuration not stated) | 21µM* | 8.2µM* | ? | 2.9µM* | 26µM* | 21µM*
Cc1cc(-c2ccc(S(=O)(=O)Nc3cccc(C(F)(F)F)c3)s2)on1 | i | i | . | ? | . | 21µM*
CC1=NN(c2ccccc2)C(=O)/C1=C/C=C/c1ccccc1 | ? | ? | 9.2µM* | 2.6µM* | 3.3µM* | -76%
Cc1cc(C)n2c(Br)c(CSc3nc4ccccc4o3)nc2n1 | 21µM* | i | 2% | ? | -5% | ?
CN1CCN(c2ncncc2-c2ccccc2Cl)CC1 | . | . | . | 0% | . | 8%
Cc1cc(/C=C/c2ccnc3ccccc23)ccc1N(C)C | 13µM* | 7.3µM* | . | 5.6µM* | . | 5.6µM*
COc1ccc(OC)c(NC(=O)Cn2c(CCC(=O)O)ccc2-c2ccc(C)cc2)c1 | ? | i | -7% | -10% | 0% | -5%
CC(=O)c1ccc(OCc2cc(C(=O)N3CCC[C@H]3CO)no2)cc1 | i | i | 5% | 0% | 6% | -24%
COc1ccc(C(=O)Nc2cc(OC)ccc2OC)cc1 | i | i | 0% | -12% | 0% | -11%
COc1ccccc1OCC(=O)c1[nH]c(C)c(C(C)=O)c1C | i | i | ? | 12µM* | -14% | 15µM*
CC1CCCC(C)N1C(=O)COc1ccc(C(=O)N/N=C/c2ccc(C(=O)O)cc2)cc1 (configuration not stated) | i | i | 20% | 3% | 14% | 3%
Cc1cc(N)n2ncc(-c3ccc(Cl)cc3)c2n1 | ? | 18µM* | ? | ? | ? | 18µM*
COc1ccc(-c2cnnn2-c2ccc(NC(=O)c3c(F)cccc3F)cc2)cc1 | i | i | . | 26µM* | . | 12µM*
CC(C)c1ccc(-c2cc(C(=O)N3CCOCC3)c3cc(Br)ccc3n2)cc1 | ? | ? | -5% | ? | -2% | ?
